Consider three compounds from PubChem BioAssay.

Molecules are shown by their SMILES.

The assay can be described thus: viability loss with induced miR-34 in A549 – imaging, A549 dox-inducible miR-34, nuclei and caspase counts, primary screen (AID 1347080). Further: test concentration not given here. The settings on record: A549 miR-34 inducible, Hoechst nuclei count, 48 h; measured here: total cells without miR-34 induction.
In turn, `COC(=O)[C@H](Cc1ccccc1)NC(=O)/C=C/c1ccc(O)cc1` showed a cell count of 6490. In the case of `CCCCC[C@@](C)(O)/C=C/[C@@H]1[C@@H](C/C=C\CCCC(=O)OC)[C@@H](O)C[C@H]1O` it was 6260; in that of `O=C(/C=C/c1cccc(C(=O)NO)c1)NO`, 4940.
